# Measurements from the supplement of paper PMC6555819.
# Experiments:
# Test in all cases: PBM binding z-score (relative to random genomic background probes); higher = stronger binding; sequences stand for … in GC…GCGATTGACAGCGTAGAATGAAGG
# [1] = system: FXR:RXRa (NR concentration 270 nM, RXRa partner concentration 90 nM)
# How it was run: (§1)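 Binding buffer was PBS pH 7.4 with 2% milk, 0.02% Triton X-100, 1 mM DTT, 0.2 mg/mL BSA and 0.4 mg/ml salmon testes DNA. In it, ligand-free nuclear receptor dimers were incubated 1 h on custom Agilent 4×180K protein-binding microarrays carrying double-stranded probes. Antibodies against each partner (one per run) detected binding, and z-scores were calculated against random background probes after regression normalization of scanned fluorescence.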
# [2] = system: LXRa:RXRa (NR concentration 270 nM, RXRa partner concentration 90 nM)
# How it was run: as §1
# [3] = system: LXRa homodimer (NR concentration 270 nM)
# How it was run: as §1
# [4] = system: LXRb:RXRa (NR concentration 270 nM, RXRa partner concentration 90 nM)
# How it was run: as §1
# [5] = system: LXRb homodimer (NR concentration 270 nM)
# How it was run: as §1
# [6] = system: PPARa:RXRa (NR concentration 270 nM, RXRa partner concentration 90 nM)
# How it was run: as §1
# [7] = system: PPARg:RXRa (NR concentration 180 nM, RXRa partner concentration 90 nM)
# How it was run: as §1
# [8] = system: PPARg:RXRa 270nM:90nM, anti-RXR (NR concentration 270 nM, RXRa partner concentration 90 nM)
# How it was run: as §1
# [9] = system: PPARg:RXRa 30nM:10nM, anti-RXR (NR concentration 30 nM, RXRa partner concentration 10 nM)
# How it was run: as §1
# [10] = system: PPARg:RXRa 90nM:30nM, anti-RXR (NR concentration 90 nM, RXRa partner concentration 30 nM)
# How it was run: as §1
# [11] = system: PPARg:RXRa DBDmut IVT, anti-RXR (DBD mutation: RXRa K156A/R161A, NR concentration 270 nM, RXRa partner concentration 90 nM)
# How it was run: as §1
# [12] = system: PPARg:RXRa IVT, anti-PPARg (NR concentration 270 nM, RXRa partner concentration 90 nM)
# How it was run: as §1
# [13] = system: PPARg DBDmut:RXRa IVT, anti-PPARg (DBD mutation: PPARg1 K132A/R137A, NR concentration 270 nM, RXRa partner concentration 90 nM)
# How it was run: as §1
# [14] = system: PPARg DBDmut IVT, anti-PPARg (DBD mutation: PPARg1 K132A/R137A, NR concentration 270 nM)
# How it was run: as §1
# [15] = system: PPARg homodimer (NR concentration 180 nM)
# How it was run: as §1
# [16] = system: PXR:RXRa (NR concentration 270 nM, RXRa partner concentration 90 nM)
# How it was run: as §1
# [17] = system: PXR homodimer (NR concentration 270 nM)
# How it was run: as §1
# [18] = system: RARa:RXR (NR concentration 270 nM, RXRa partner concentration 90 nM)
# How it was run: as §1
# [19] = system: RARa homodimer (NR concentration 270 nM)
# How it was run: as §1
# [20] = system: RARb:RXRa (NR concentration 270 nM, RXRa partner concentration 90 nM)
# How it was run: as §1
Sequence,PBM binding z-score [1],PBM binding z-score [2],PBM binding z-score [3],PBM binding z-score [4],PBM binding z-score [5],PBM binding z-score [6],PBM binding z-score [7],PBM binding z-score [8],PBM binding z-score [9],PBM binding z-score [10],PBM binding z-score [11],PBM binding z-score [12],PBM binding z-score [13],PBM binding z-score [14],PBM binding z-score [15],PBM binding z-score [16],PBM binding z-score [17],PBM binding z-score [18],PBM binding z-score [19],PBM binding z-score [20]
GCTGGTAGGTCAGGTTGGTCAGCTAACGGGTACG,1.28,1.03,0.172,0.929,-0.0209,2.05,1.44,1.88,0.102,1.02,3.54,3.65,-0.271,0.163,1.32,0.581,0.431,0.986,0.462,3.16
TAGCCTCGGTCAGATCGGGCCAGTATACGCTATA,-0.00556,-0.383,-0.622,-0.821,-0.951,-0.586,0.128,-0.706,-0.684,-1.07,-1.11,-0.335,-0.636,-1.63,-1.18,-0.533,-1.31,-0.301,-1.52,1.78
TGAATGACGTTATAAGATCAGGGAACGTTGCAAA,-0.0798,-0.0437,-0.351,-0.274,-0.245,-0.16,0.208,0.0909,0.775,0.526,-1.22,-0.257,1.11,0.502,0.0586,-0.0188,-0.13,0.166,0.18,-0.286
ATTTACGGGTCAACGAGGTTATAGCACGCGTATA,7.58,5.96,2.29,4.93,1.41,6.1,6.73,6.17,3.27,5.21,3.42,4.88,2.57,2.5,2.8,5.6,4.18,5.97,1.69,4.48
TAGCCTAGGTCATCCGGGCCAGTATAGTGTCGGC,4.52,3.54,0.755,2,0.281,3.48,1.95,2.35,0.0412,1.5,1.42,2.94,0.0914,-0.657,1.35,2.07,0.0405,2.61,-0.259,3.77
TCTATTAGTTGATTAGGGCAACCGCAACAGCGGA,0.86,0.405,0.129,0.329,0.245,1.06,0.368,1.95,3.34,2.72,2.2,1.59,0.83,0.659,0.498,0.281,0.274,0.408,0.676,0.729
GCGACTGGGGCAAAGCAGGTTACCACAAGGTTGG,0.61,-0.0445,-0.447,0.204,-1.07,1.14,1.35,1.34,-0.386,0.797,4.37,3.9,-0.49,-1.47,0.0526,0.473,-0.466,0.796,-0.331,0.888
CTCGAAAGGTCGTGCTCAGGTGAGTAGACCAAAC,5.65,3.86,-0.195,3.08,0.0468,4.81,2.71,3.96,0.899,2.88,0.641,1.86,1.76,0.659,3.39,3.11,-0.191,4.48,-0.171,3.91
GCTTACGGGTCAGAGGTTATAGCATGAATAGAAT,5.2,3.46,0.404,3.77,0.261,5.92,9.08,7.82,6.2,8.57,2.54,4.73,0.344,0.535,2.65,3.89,0.491,5.92,0.521,3.58
TTACCAAGGTGAGCTCAGGTCGTTGATCCAACTC,1.26,0.561,-0.29,0.42,-1.08,0.894,-0.199,0.203,-0.185,-0.151,1.23,1.8,0.00673,-0.46,-0.274,3.09,-0.622,0.823,-0.956,1.33
ATCTCTAGGTAACAAGTTTAGTGAAAGAGAGGAC,0.428,0.215,0.326,0.212,0.657,0.577,0.844,1.35,0.486,1.37,3.18,2.92,1.24,1.38,1.04,0.591,0.703,0.429,0.873,0.574
TCATATAGGCAAACAGGTGAAAGTCCGTAAGTTA,0.489,0.602,-0.0652,0.614,-0.318,1.33,0.726,2.34,3.4,2.91,2.62,1.42,0.461,0.241,0.782,0.517,0.177,0.939,0.994,0.119
ACTTACGGGTCAACGAGGTTAAAGCACGCGTATA,7.3,5.07,0.882,4.97,0.527,6.09,6.14,5.57,2.44,4.29,3.22,4.19,0.985,1.02,2.28,5.38,3.33,5.36,0.479,4.53
CCTACTGAGCCAAAAAGGTCATTGATGCCGATAA,3.37,4.28,3.65,4.29,1.17,4.37,1.31,2.81,0.896,1.99,0.522,1.14,-0.507,0.266,3.04,4.49,2.44,4.93,2.61,3.86
